# Results taken from ChEMBL document CHEMBL1961873, “Compounds: GSK PKIS; Assays: Nanosyn kinase panel” (2012).
# Legend:
# [1] = target: Platelet-derived growth factor receptor beta (Homo sapiens) (UniProt P09619); conditions: at 0.1 µM
# [2] = target: Platelet-derived growth factor receptor beta (Homo sapiens) (UniProt P09619); conditions: at 1 µM
# [3] = target: Tyrosine-protein kinase FRK (Homo sapiens) (UniProt P42685); conditions: at 0.1 µM
# [4] = target: Tyrosine-protein kinase FRK (Homo sapiens) (UniProt P42685); conditions: at 1 µM
# [5] = target: Protein-tyrosine kinase 2-beta (Homo sapiens) (UniProt Q14289); conditions: at 0.1 µM
# [6] = target: Protein-tyrosine kinase 2-beta (Homo sapiens) (UniProt Q14289); conditions: at 1 µM
# [7] = target: Proto-oncogene tyrosine-protein kinase receptor Ret (Homo sapiens) (UniProt P07949); conditions: at 0.1 µM
# [8] = target: Proto-oncogene tyrosine-protein kinase receptor Ret (Homo sapiens) (UniProt P07949); conditions: at 1 µM
# [9] = test system: Proto-oncogene tyrosine-protein kinase receptor Ret (Homo sapiens), P07949 [V804L]; conditions: at 0.1 µM
# [10] = test system: Proto-oncogene tyrosine-protein kinase receptor Ret (Homo sapiens), P07949 [V804L]; conditions: at 1 µM
# [11] = test system: Proto-oncogene tyrosine-protein kinase receptor Ret (Homo sapiens), P07949 [Y791F]; conditions: at 0.1 µM
# [12] = test system: Proto-oncogene tyrosine-protein kinase receptor Ret (Homo sapiens), P07949 [Y791F]; conditions: at 1 µM
# [13] = target: Macrophage-stimulating protein receptor (Homo sapiens) (UniProt Q04912); conditions: at 0.1 µM
# [14] = target: Macrophage-stimulating protein receptor (Homo sapiens) (UniProt Q04912); conditions: at 1 µM
# [15] = target: Proto-oncogene tyrosine-protein kinase ROS (Homo sapiens) (UniProt P08922); conditions: at 0.1 µM
# [16] = target: Proto-oncogene tyrosine-protein kinase ROS (Homo sapiens) (UniProt P08922); conditions: at 1 µM
# [17] = target: Proto-oncogene tyrosine-protein kinase Src (Homo sapiens) (UniProt P12931); conditions: at 0.1 µM
# [18] = target: Proto-oncogene tyrosine-protein kinase Src (Homo sapiens) (UniProt P12931); conditions: at 1 µM
# [19] = target: Tyrosine-protein kinase Srms (Homo sapiens) (UniProt Q9H3Y6); conditions: at 0.1 µM
# [20] = target: Tyrosine-protein kinase Srms (Homo sapiens) (UniProt Q9H3Y6); conditions: at 1 µM
# [21] = target: Tyrosine-protein kinase SYK (Homo sapiens) (UniProt P43405); conditions: at 0.1 µM
# [22] = target: Tyrosine-protein kinase SYK (Homo sapiens) (UniProt P43405); conditions: at 1 µM
# [23] = target: Tyrosine-protein kinase Tec (Homo sapiens) (UniProt P42680); conditions: at 0.1 µM
# [24] = target: Tyrosine-protein kinase Tec (Homo sapiens) (UniProt P42680); conditions: at 1 µM
# [25] = target: Angiopoietin-1 receptor (Homo sapiens) (UniProt Q02763); conditions: at 0.1 µM
# [26] = target: Angiopoietin-1 receptor (Homo sapiens) (UniProt Q02763); conditions: at 1 µM
# [27] = target: Non-receptor tyrosine-protein kinase TNK1 (Homo sapiens) (UniProt Q13470); conditions: at 0.1 µM
# [28] = target: Non-receptor tyrosine-protein kinase TNK1 (Homo sapiens) (UniProt Q13470); conditions: at 1 µM
# [29] = target: Activated CDC42 kinase 1 (Homo sapiens) (UniProt Q07912); conditions: at 0.1 µM
# [30] = target: Activated CDC42 kinase 1 (Homo sapiens) (UniProt Q07912); conditions: at 1 µM
# [31] = target: High affinity nerve growth factor receptor (Homo sapiens) (UniProt P04629); conditions: at 0.1 µM
# [32] = target: High affinity nerve growth factor receptor (Homo sapiens) (UniProt P04629); conditions: at 1 µM
# [33] = target: BDNF/NT-3 growth factors receptor (Homo sapiens) (UniProt Q16620); conditions: at 0.1 µM
# [34] = target: BDNF/NT-3 growth factors receptor (Homo sapiens) (UniProt Q16620); conditions: at 1 µM
# [35] = target: NT-3 growth factor receptor (Homo sapiens) (UniProt Q16288); conditions: at 0.1 µM
# [36] = target: NT-3 growth factor receptor (Homo sapiens) (UniProt Q16288); conditions: at 1 µM
# [37] = target: Tyrosine-protein kinase TXK (Homo sapiens) (UniProt P42681); conditions: at 0.1 µM
# [38] = target: Tyrosine-protein kinase TXK (Homo sapiens) (UniProt P42681); conditions: at 1 µM
# [39] = target: Non-receptor tyrosine-protein kinase TYK2 (Homo sapiens) (UniProt P29597); conditions: at 0.1 µM;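 further: each value is a mean of the inhibition readings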
# [40] = target: Dual specificity protein kinase TTK (Homo sapiens) (UniProt P33981); conditions: at 1 µM;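 further: reported figures are mean TTK inhibition at 1 µM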
# [41] = target: Aurora kinase A (Homo sapiens) (UniProt O14965); conditions: at 0.1 µM
# [42] = target: Aurora kinase A (Homo sapiens) (UniProt O14965); conditions: at 1 µM
# [43] = target: Aurora kinase B (Homo sapiens) (UniProt Q96GD4); conditions: at 0.1 µM
# [44] = target: Aurora kinase B (Homo sapiens) (UniProt Q96GD4); conditions: at 1 µM
# [45] = target: Aurora kinase C (Homo sapiens) (UniProt Q9UQB9); conditions: at 0.1 µM
# [46] = target: Aurora kinase C (Homo sapiens) (UniProt Q9UQB9); conditions: at 1 µM
# [47] = target: Serine/threonine-protein kinase 10 (Homo sapiens) (UniProt O94804); conditions: at 0.1 µM
# [48] = target: Serine/threonine-protein kinase 10 (Homo sapiens) (UniProt O94804); conditions: at 1 µM
# [49] = target: Mitogen-activated protein kinase kinase kinase kinase 2 (Homo sapiens) (UniProt Q12851); conditions: at 0.1 µM
# [50] = target: Mitogen-activated protein kinase kinase kinase kinase 2 (Homo sapiens) (UniProt Q12851); conditions: at 1 µM
# [51] = target: Mitogen-activated protein kinase kinase kinase kinase 4 (Homo sapiens) (UniProt O95819); conditions: at 0.1 µM
# [52] = target: Mitogen-activated protein kinase kinase kinase kinase 4 (Homo sapiens) (UniProt O95819); conditions: at 1 µM
# [53] = target: Dual specificity mitogen-activated protein kinase kinase 1 (Homo sapiens) (UniProt Q02750); conditions: at 0.1 µM
# [54] = target: Dual specificity mitogen-activated protein kinase kinase 1 (Homo sapiens) (UniProt Q02750); conditions: at 1 µM
# [55] = target: Misshapen-like kinase 1 (Homo sapiens) (UniProt Q8N4C8); conditions: at 0.1 µM
# [56] = target: Misshapen-like kinase 1 (Homo sapiens) (UniProt Q8N4C8); conditions: at 1 µM
# Chain of Tyrosine-protein kinase FRK (Homo sapiens) (P42685 whole entry): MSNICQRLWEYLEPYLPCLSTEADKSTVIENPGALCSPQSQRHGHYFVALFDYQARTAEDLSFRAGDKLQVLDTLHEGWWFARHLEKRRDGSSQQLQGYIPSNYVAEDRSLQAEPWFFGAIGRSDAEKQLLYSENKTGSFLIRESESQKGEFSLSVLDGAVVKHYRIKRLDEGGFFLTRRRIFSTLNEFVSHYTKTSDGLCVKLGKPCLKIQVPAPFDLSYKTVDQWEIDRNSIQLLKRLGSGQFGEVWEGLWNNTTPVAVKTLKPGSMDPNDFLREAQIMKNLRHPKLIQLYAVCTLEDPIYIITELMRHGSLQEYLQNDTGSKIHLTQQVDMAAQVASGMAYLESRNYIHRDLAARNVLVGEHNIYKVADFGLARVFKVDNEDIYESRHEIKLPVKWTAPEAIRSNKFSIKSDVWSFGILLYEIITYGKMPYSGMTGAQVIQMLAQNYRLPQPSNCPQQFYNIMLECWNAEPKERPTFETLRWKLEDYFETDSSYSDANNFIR
# Chain of Proto-oncogene tyrosine-protein kinase Src (Homo sapiens) (P12931 2-536 limits assumed): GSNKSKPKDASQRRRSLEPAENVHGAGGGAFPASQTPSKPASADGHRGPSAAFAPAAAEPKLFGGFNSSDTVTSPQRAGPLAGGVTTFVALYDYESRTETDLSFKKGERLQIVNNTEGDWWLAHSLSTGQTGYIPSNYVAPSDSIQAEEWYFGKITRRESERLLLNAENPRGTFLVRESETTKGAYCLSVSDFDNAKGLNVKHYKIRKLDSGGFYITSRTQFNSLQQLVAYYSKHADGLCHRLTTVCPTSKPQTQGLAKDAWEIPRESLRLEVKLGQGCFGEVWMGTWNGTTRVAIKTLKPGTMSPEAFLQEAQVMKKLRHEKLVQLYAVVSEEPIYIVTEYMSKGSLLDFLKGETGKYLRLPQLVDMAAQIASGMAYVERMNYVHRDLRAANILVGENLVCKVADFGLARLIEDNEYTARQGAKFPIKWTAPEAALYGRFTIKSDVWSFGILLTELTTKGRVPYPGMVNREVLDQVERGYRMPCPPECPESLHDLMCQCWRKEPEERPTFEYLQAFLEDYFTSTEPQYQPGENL
# Chain of Proto-oncogene tyrosine-protein kinase receptor Ret (Homo sapiens) (P07949 whole entry): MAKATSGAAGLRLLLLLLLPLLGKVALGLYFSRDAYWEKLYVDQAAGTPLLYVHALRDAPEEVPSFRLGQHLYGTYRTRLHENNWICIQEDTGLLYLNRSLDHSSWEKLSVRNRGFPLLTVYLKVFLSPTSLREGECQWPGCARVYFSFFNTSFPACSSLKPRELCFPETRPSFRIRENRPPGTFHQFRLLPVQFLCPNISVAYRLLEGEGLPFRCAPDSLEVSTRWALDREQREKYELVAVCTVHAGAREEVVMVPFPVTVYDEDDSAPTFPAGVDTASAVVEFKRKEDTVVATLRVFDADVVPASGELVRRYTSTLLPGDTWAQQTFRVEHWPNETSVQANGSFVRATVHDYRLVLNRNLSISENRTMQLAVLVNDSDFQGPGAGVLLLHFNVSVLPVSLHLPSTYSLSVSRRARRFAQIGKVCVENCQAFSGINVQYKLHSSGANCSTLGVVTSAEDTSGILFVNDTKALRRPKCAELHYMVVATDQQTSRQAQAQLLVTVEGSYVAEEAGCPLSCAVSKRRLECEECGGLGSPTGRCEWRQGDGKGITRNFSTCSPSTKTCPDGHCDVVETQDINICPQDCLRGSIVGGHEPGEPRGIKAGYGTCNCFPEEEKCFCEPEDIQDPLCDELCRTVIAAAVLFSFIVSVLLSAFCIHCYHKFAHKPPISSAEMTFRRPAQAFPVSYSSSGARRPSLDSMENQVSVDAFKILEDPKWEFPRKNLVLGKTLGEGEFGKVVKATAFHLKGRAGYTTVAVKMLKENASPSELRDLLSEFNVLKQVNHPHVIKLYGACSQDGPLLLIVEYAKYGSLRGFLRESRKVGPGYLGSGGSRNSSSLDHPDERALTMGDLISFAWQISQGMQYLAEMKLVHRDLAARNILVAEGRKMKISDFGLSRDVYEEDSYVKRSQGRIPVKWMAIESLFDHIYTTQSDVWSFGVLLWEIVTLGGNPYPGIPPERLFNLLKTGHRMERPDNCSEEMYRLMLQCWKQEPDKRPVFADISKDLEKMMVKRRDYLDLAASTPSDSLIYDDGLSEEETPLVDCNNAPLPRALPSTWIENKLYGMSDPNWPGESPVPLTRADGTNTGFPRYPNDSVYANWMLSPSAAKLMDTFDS
# Chain of Protein-tyrosine kinase 2-beta (Homo sapiens) (Q14289 whole entry, looked up): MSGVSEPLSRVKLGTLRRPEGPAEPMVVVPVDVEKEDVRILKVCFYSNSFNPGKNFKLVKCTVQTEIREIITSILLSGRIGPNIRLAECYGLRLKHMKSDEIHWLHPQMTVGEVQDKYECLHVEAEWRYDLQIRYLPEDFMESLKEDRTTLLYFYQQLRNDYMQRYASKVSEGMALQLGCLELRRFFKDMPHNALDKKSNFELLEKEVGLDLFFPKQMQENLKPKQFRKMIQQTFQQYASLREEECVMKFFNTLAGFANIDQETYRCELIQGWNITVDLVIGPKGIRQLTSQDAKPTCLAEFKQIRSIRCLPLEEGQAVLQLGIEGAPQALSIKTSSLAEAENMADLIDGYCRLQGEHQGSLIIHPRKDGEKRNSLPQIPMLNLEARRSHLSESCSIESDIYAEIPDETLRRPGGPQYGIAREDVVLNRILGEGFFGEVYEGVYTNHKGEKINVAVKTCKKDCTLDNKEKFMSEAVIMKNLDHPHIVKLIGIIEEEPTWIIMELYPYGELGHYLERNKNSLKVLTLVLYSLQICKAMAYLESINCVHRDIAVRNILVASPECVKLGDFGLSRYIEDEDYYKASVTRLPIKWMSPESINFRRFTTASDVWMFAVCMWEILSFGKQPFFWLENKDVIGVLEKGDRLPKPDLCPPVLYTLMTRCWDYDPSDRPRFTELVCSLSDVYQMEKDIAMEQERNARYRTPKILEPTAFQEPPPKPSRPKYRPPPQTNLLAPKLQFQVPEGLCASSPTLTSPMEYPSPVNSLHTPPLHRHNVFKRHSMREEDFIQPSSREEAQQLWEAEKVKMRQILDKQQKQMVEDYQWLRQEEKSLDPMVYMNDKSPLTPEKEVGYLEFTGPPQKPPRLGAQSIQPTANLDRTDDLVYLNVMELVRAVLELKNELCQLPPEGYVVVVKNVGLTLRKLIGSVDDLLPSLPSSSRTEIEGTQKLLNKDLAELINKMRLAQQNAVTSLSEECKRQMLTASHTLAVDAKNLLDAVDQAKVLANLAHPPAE
# Chain of High affinity nerve growth factor receptor (Homo sapiens) (P04629 33-796 limits assumed): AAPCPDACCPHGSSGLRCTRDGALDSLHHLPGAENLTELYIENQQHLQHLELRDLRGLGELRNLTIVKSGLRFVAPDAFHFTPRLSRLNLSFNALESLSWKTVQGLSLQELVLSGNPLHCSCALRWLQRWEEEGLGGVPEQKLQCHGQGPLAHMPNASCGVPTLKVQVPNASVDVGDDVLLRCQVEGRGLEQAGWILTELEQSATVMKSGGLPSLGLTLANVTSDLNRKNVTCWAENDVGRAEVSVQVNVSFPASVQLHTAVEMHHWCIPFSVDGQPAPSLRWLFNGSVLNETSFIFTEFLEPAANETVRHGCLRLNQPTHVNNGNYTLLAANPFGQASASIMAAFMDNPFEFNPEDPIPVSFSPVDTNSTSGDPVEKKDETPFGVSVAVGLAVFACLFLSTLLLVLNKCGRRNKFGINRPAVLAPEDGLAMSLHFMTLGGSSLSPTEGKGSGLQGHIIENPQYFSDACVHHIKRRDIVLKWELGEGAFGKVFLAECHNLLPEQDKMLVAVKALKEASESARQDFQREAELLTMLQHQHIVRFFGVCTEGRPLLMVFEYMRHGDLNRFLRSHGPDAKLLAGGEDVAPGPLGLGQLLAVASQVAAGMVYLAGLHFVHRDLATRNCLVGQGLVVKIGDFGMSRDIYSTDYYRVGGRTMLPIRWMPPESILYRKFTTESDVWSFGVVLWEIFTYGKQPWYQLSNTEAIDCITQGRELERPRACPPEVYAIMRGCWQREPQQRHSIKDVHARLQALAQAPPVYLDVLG
# Chain of Activated CDC42 kinase 1 (Homo sapiens) (Q07912 whole entry, looked up): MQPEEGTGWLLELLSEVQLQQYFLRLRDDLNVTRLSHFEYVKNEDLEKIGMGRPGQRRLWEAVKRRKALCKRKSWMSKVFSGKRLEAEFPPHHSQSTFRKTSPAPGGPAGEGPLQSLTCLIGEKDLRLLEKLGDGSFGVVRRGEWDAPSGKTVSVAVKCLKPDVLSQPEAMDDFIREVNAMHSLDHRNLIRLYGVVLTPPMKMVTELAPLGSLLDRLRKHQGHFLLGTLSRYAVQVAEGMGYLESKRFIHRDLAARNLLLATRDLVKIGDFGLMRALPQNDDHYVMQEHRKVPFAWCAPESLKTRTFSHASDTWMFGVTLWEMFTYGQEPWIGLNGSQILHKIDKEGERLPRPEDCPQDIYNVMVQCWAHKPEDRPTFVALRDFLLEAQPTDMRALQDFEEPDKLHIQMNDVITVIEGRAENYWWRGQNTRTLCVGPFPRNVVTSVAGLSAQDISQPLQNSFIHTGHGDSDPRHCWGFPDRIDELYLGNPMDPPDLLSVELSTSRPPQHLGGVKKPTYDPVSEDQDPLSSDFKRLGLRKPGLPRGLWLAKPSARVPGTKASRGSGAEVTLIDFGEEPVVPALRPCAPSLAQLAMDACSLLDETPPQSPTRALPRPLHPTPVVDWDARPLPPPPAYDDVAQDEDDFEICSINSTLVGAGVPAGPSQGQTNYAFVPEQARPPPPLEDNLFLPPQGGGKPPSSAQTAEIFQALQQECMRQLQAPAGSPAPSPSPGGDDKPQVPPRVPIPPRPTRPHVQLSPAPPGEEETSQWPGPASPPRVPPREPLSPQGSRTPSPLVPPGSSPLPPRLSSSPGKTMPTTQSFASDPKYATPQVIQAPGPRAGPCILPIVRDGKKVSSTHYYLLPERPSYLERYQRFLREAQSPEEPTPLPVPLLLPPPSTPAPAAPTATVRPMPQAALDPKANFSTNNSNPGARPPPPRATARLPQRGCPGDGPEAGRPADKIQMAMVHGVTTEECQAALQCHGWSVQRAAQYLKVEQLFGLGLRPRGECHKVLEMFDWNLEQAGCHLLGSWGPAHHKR
compound,measurement,setting,value
CNC(=O)Oc1cc(C)c(/C=C/c2cncc(C(=O)NC)c2)c(C)c1,inhibition,[1],8.91%
same,inhibition,[2],49.7%
same,inhibition,[3],2.61%
same,inhibition,[4],13.1%
same,inhibition,[5],10.7%
same,inhibition,[6],6.54%
same,inhibition,[7],-1.48%
same,inhibition,[8],2.54%
same,inhibition,[9],2.06%
same,inhibition,[10],3.32%
same,inhibition,[11],2.2%
same,inhibition,[12],2.71%
same,inhibition,[13],-0.85%
same,inhibition,[14],4.22%
same,inhibition,[15],9.53%
same,inhibition,[16],13.7%
same,inhibition,[17],5.94%
same,inhibition,[18],49.2%
same,inhibition,[19],4.13%
same,inhibition,[20],19.3%
same,inhibition,[21],-1.41%
same,inhibition,[22],-0.86%
same,inhibition,[23],8.66%
same,inhibition,[24],39.1%
same,inhibition,[25],-0.08%
same,inhibition,[26],3.57%
same,inhibition,[27],1.27%
same,inhibition,[28],14.6%
same,inhibition,[29],0.99%
same,inhibition,[30],6.77%
same,inhibition,[31],1.04%
same,inhibition,[32],-0.56%
same,inhibition,[33],1.03%
same,inhibition,[34],0.99%
same,inhibition,[35],-0.56%
same,inhibition,[36],2.73%
same,inhibition,[37],13.4%
same,inhibition,[38],34.7%
same,inhibition,[39],-4.14%
same,inhibition,[40],8.09%
same,inhibition,[41],2.77%
same,inhibition,[42],4.58%
same,inhibition,[43],0.2%
same,inhibition,[44],1.25%
same,inhibition,[45],0.65%
same,inhibition,[46],9.48%
same,inhibition,[47],5.93%
same,inhibition,[48],16.9%
same,inhibition,[49],0.92%
same,inhibition,[50],5.49%
same,inhibition,[51],3.12%
same,inhibition,[52],8.96%
same,inhibition,[53],2.97%
same,inhibition,[54],4.15%
same,inhibition,[55],3.2%
same,inhibition,[56],7.01%
